PubChem BioAssay AID2283304 (EPA ToxCast)
Results filed as inconclusive are left out. Calls of active or inactive are those of the source. How the source made its calls: active means hit-call score of the fitted dose curve at least 0.9, where 1 is the maximum; inconclusive means response in the unintended direction; inactive means score below 0.9.

These compounds were tested against rat Galanin Receptor, Galr1 (gene 50577) (UniProt Q62805) (assay: NVS_GPCR_rGalanin: NovaScreen (NVS) G Protein-Coupled Receptor Assay for rat Galanin Receptor).
Sequence of rat Galanin Receptor, Galr1 (gene 50577) (Q62805 whole entry, looked up): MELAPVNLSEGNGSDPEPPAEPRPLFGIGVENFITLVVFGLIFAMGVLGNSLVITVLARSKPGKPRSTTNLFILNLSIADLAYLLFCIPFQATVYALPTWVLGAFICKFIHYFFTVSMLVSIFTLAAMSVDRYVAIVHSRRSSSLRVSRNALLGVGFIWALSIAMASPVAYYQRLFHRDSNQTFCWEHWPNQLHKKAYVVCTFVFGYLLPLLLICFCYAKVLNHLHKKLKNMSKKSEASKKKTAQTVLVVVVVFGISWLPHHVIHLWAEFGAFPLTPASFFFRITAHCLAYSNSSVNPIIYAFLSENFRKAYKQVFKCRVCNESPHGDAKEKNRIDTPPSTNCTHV
Experimental: NVS_GPCR_rGalanin is a biochemical, single-readout assay that uses extracted gene-proteins from Rat brain membranes in a tissue-based cell-free assay. Measurements were taken 2 hours after chemical dosing in a 96-well plate.NVS_GPCR_rGalanin is one of one assay component(s) measured or calculated from the NVS_GPCR_rGalanin assay. It is designed to make measurements of radioligand binding, a form of binding reporter, as detected with scintillation counting signals by Filter-based radiodetection technology.Data from the assay component NVS_GPCR_rGalanin was analyzed into 1 assay endpoint. This assay endpoint, NVS_GPCR_rGalanin, was analyzed in the positive analysis fitting direction relative to DMSO as the negative control and baseline of activity. Using a type of binding reporter, loss-of-signal activity can be used to understand changes in the binding as they relate to the gene Galr1. Furthermore, this assay endpoint can be referred to as a primary readout, because the performed assay has only produced 1 assay endpoint. To generalize the intended target to other relatable targets, this assay endpoint is annotated to the gpcr intended target family, where the subfamily is rhodopsin-like receptor.
Binding assays used specific radioligands (tritiated, iodinated) with non-radioactive competitive displacement ligands in agonist or antagonist protocols (as indicated) and various reference compounds and inhibitors to titrate specific binding to receptors and transporters. Most enzyme assays (CYPs, kinases, phosphatases, proteases, HDACs) used recombinant protein and specific substrates (fluorescence mostly, some colorimetric and radioactive) and inhibitors, followed by a biochemical separation of substrate and product. All assays for the biochemical HTS were initially run in duplicate at a single concentration (10 uM for CYP450 assays and 25 uM for all others). Assay-chemical combinations meeting a pre-defined threshold (e.g., 30% inhibition and other criteria defined below) were then run in singleton concentration-response format with maximum concentration of 20 uM for CYPs and 50 uM for all others. Each assay was run with positive and negative controls, and concurrent controls on every plate. The follow-up (secondary) screen tested active chemical-pairs in concentration series, as well as a few additional assays not tested in the primary screen, some selected negative inactives, and several cases re-run in the concentration series for confirmatory purposes.
For CCC[CH2][Sn]([Cl])([CH2]CCC)[CH2]CCC, the AC50 was 3.99 µM (active). For Cc1cc(O)ccc1Cl, the outcome was “inactive”. C=CCC1=C(C)C(OC(=O)C2C(C=C(C)C)C2(C)C)CC1=O (stereo unspecified) was tested, and the outcome was “inactive”. In the case of O=c1ccc2ccccc2o1, the outcome is reported as “inactive”. With O=C(O)C1C(C(=O)O)C2(Cl)C(Cl)=C(Cl)C1(Cl)C2(Cl)Cl (stereo unspecified) the outcome was “inactive”. For CCCCCCCCCCC, the outcome was “inactive”. For CC(C)NCC(O)c1ccc(O)c(O)c1 (stereo unspecified), the outcome was “inactive”. For CC(C)=CCCC(C)=CC=O, the outcome was “inactive”. In the case of COS(C)(=O)=O, the outcome is reported as “inactive”. CCCCCCCCCCO was tested, and the outcome was “inactive”. With CN(C)C(=O)Cl the outcome was “inactive”. For CCN1CCC2(CC1)COc1cc3c(cc12)N(C(=O)c1ccc(-c2ccc(-c4nnc(C)o4)cc2C)cc1)CC3, the outcome was “inactive”. c1ccc2c(c1)-c1cccc3c1c-2cc1ccccc13 was tested, and the outcome was “inactive”. CCCCc1ccc2c(n1)[C@@H](c1ccc(OC)cc1C[C@H](C)C(=O)O)[C@H](C(=O)O)[C@H]2c1ccc2c(c1)OCO2 was tested, and the outcome was “inactive”. With CC(C)(c1ccccc1)c1ccc(O)c(C(C)(C)c2ccccc2)c1 the outcome was “inactive”. For Cc1cccc(C)c1O, the outcome was “inactive”.
